Bioassay records as filed in PubChem.
Lassa entry inh: qHTS for Inhibitors of binding or entry into cells for Lassa Virus. Potency, µM (top dose mostly 37.9 µM), without a hit: top-dose activity change, negative = inhibition, hits mostly inhibitors. 1.2% of 300,000 active. Lassa virus pseudotype entry inhibition, cell reporter; calls by dose curve; tested in HEK293 cells; also: potency is read from the fitted curve at half-maximal effect; nearly all actives have a fitted effect of over 50% in size
FMDV antiviral: High Throughput Screening for Foot and Mouth Disease Virus Antivirals | 1.2% of 410,000 active | Potency, µM (highest dose often 57.9 µM), without a hit: top-dose activity change, negative = inhibition, actives largely listed as inhibitors | AID 1159524, 2015 | FMDV antiviral cell-based qHTS; calls by dose curve; tested in HEK293T cells; also: read-out not given here; potency is read from the fitted curve at half-maximal effect; nearly all actives have a fitted effect of over 45% in size
HCMV antiviral: qHTS Assay for inhibitors of the human cytomegalovirus (HCMV); HFF cells, HCMV-luciferase reporter, 72 h; active compounds read low; 4.5% of 410,000 active; activity change, negative = inhibition, % at 57.5 µM; in the data active = activity change below about -60%; inconclusive = no clear call, values can overlap the other calls; inactive = above about -39%
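Steps: HFFs plated, 16 h 37C; compounds added; HCMV-luciferase added to MOI 1 PFU/cell; 72 h 37C; OneGlo reagent, 5 min room temperature; luminescence read, normalized to controls.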
Marburg entry inh: qHTS for inhibitors of binding or entry into cells for Marburg Virus; AID 540276, 2011; Marburg virus pseudotyped entry inhibition, cell reporter; Potency, µM (highest dose often 37.8 µM), for the others: at the highest dose activity change, negative = inhibition, usual class: inhibitors; 1.8% of 300,000 active; calls by dose curve; tested in HEK293 cells; also: potency is read from the fitted curve at half-maximal effect
* marks the source's active call; other numbers are inactive results; ? = inconclusive; . = not tested or not shown; ! = a repeat was not active; [ ] = remark or other dose. In the library only some 6.2% were active in any assay of this set; here they are far more common. % is scaled to controls: 0 for no effect and ±100 for the full control effect.

SMILES	Lassa entry inh	FMDV antiviral	HCMV antiviral	Marburg entry inh
CC1(C(=O)NS(=O)(=O)Cc2ccccc2)CCN1C(=O)Cc1ccccc1Cl (configuration not stated)	.	-21%	-62*	.
C#CC1(O)C(OC)=CC2C(=O)C1C(c1ccccc1)C2C (configuration not stated)	?	.	.	-4%[14.2 µM]
CN(C)CCCNC(=O)/C(=C/c1ccc(-c2ccc([N+](=O)[O-])cc2)o1)NC(=O)c1ccccc1	.	-27%	-8	.
CCC(=O)N1CCc2cc(Br)cc(S(=O)(=O)NCC3CCCO3)c21 (configuration not stated)	14%	80%	-12	?
CCOc1ccc(-c2nnc3sc(COc4ccc(Cl)cc4)nn23)cc1	-23%	-21%	-12	-1%[46.1 µM]
COCC(=O)N(C)CC1CCCN(CCc2ccccc2OC)C1 (configuration not stated)	21%	-3%	22	?
CNC(=O)COc1ccc(Nc2nnc(-c3ccc(C)c(S(=O)(=O)NC(C)(C)C)c3)c3ccccc23)cc1	?	27%	?	.
COc1ccc(NC(=O)c2oc3ccc4c(c3c2C)C(=O)CC(C)(C)O4)cc1OC	-22%[46.1 µM]	19%	69	.
Nc1nc(SCc2ccccc2)c2[nH]cnc2n1	.	-3%	52	.
O=C(NCCN1CCC(n2c(=O)[nH]c3ccccc32)CC1)c1ccc(F)c(C(F)(F)F)c1	.	-28%	-5	.
Cc1ccc(S(=O)(=O)N2CCN(Cc3nc4ccc(C)cc4o3)CC2)c(C)c1	-19%[46.1 µM]	-19%	-28	.
COCOc1ccc(-c2ncc(OCCN3CCCC3=O)nc2NC(=O)c2cc3ccccc3s2)cc1	.	-13%	-101*	.
O=C(c1ccco1)N1CCCC(c2nc(-c3ccc(S(=O)(=O)NCc4ccccc4)cc3)no2)C1 (configuration not stated)	?	?	-88*	?
CC12CCC(C)(c3nc4ccccc4nc31)C2(C)C	8%	-23%	15	3%[46.1 µM]
CCOc1ccccc1NC(=O)C(NS(=O)(=O)c1ccc2c(c1)CCC(=O)N2)c1ccccc1 (configuration not stated)	?	-7%	0	7%[46.1 µM]
CC(C)(C)NC(=O)CN1C(=O)NC(c2ccccc2)(c2ccccc2)C1=O	1%[46.1 µM]	-13%	-81*	6%[46.1 µM]
CCn1c(=O)cc(OCC(=O)Nc2cc(OC)c(OC)c(OC)c2)c2ccccc21	3%[46.1 µM]	0%	19	?
CCC(=NCC1CCCO1)c1c(O)n(Cc2ccccc2)c(=O)[nH]c1=O (configuration not stated)	1.6µM*	?	19	13%
CCOC(=O)c1nnn2c1nc(Nc1cccc(C(F)(F)F)c1)c1ccccc12	22%	-17%	-74*	?
CC(C)(C)C(=O)NC(=S)Nc1cc(C(=O)O)ccc1Cl	14%	5%	-61*	?
COc1ccc(S[C@]2(c3nc(C)no3)CC(=O)N(P(=O)(OC)OC)[C@@H]2c2ccc(OC)cc2)cc1	.	.	39	.
CNC(=O)c1cc(Oc2ccc(NC(=O)c3[nH]c(-c4ccccc4)c4c3C(=O)N(C)C4=O)cc2)ccn1	.	?	15	.
Nc1cc(=O)[nH]c(=O)n1CCCc1ccccc1	-6%[46.1 µM]	-1%	-73*	-2%[46.1 µM]
COc1cc2c(cc1OC)C1C/C(=N\O)C(CC(C)C)CN1CC2 (configuration not stated)	-10%	-41%	-3	-23%
CCCn1nc(C(=O)Nc2cc(OCC)c(N3CCOCC3)cc2OCC)c2ccccc2c1=O	.	?	-92*	.
SMILES	Lassa entry inh	FMDV antiviral	HCMV antiviral	Marburg entry inh
O=C1/C(=C/c2cccs2)SC(=S)N1CCC(=O)N1CCCCC1CCO (configuration not stated)	16%[46.1 µM]	0%	-96*	?
CC(NC(=O)Cn1ncc2c3ccccc3n(Cc3ccc(F)cc3)c2c1=O)c1ccccc1 (configuration not stated)	0%[46.1 µM]	-1%	-8	?
CCN(CC)S(=O)(=O)c1ccc(S(=O)(=O)N2CCCC(C(=O)NC3CC3)C2)cc1 (configuration not stated)	-19%	?	-83*	?
Oc1ccc(N2Cc3ccccc3C2)cc1	?	22%	.	?
COc1cc(/C=N/NC(=O)c2cc(-c3cccs3)nc3ccccc23)ccc1O	.	-21%	-21	.
CC(C)C12CN3CC(C(C)C)(CN(C1)C3c1ccc([N+](=O)[O-])o1)C2=O (configuration not stated)	0%	13%	-72*	-1%[46.1 µM]
Cc1cc(C(=O)CSc2nc3ccccc3[nH]2)c(C)n1Cc1ccco1	4µM*	-72%	-85*	?
CCc1nc2nc(C)cc(Nc3cc(Cl)ccc3C)n2n1	0%[46.1 µM]	-15%	-15	-1%[46.1 µM]
